High-throughput results from PubChem BioAssay.
Shown are actives, neighbours in structure and some others; about 8% of the full set was active somewhere.
MARV entry inh – qHTS for inhibitors of binding or entry into cells for Marburg Virus; Marburg virus pseudotyped entry inhibition, cell reporter; Potency, µM (highest dose often 37.8 µM), without a hit: at the top dose activity change, negative = inhibition, actives largely listed as inhibitors; actives 1.8% (n = 300,000); AID 540276, 2011; calls by dose curve; tested in HEK293 cells; further: potency means the concentration at half of the fitted maximal effect; on the % scale 0 is the no-effect control and ±100 the full control effect
Lassa entry inh – qHTS for Inhibitors of binding or entry into cells for Lassa Virus; Lassa virus pseudotype entry inhibition, cell reporter; Potency, µM (doses to about 37.9 µM), for inactives: at the top dose activity change, negative = inhibition, most hits filed as inhibitors; actives 1.2% (n = 300,000); AID 540256, 2011; calls by dose curve; tested in HEK293 cells; further: potency means the concentration at half of the fitted maximal effect; on the % scale 0 is the no-effect control and ±100 the full control effect; nearly all actives have a fitted effect of over 50% in size
HCV inh – qHTS Assay for Inhibitors of Hepatitis C Virus (HCV); actives 3.4% (n = 340,000); Huh7.5.1 HCVcc-Cre infection, luciferase reporter, 44 h; Potency, µM (series often up to 41.8 µM), without a hit: at the top dose activity change, negative = inhibition, most hits filed as inhibitors; AID 651820, 2012; active means well fitted inhibition curve with a large enough effect; inconclusive means small, poorly fitted or top-dose-only effect, or another doubt; inactive means no such curve, though single readings can be large or run the other way; further: potency means the concentration at half of the fitted maximal effect; on the % scale 0 is the no-effect control and ±100 the full control effect
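A cell-based infection assay in which seeded cells (1,000 per well) receive test compound after 4 h, are inoculated with HCVcc-Cre at approximately 0.5 moi, and are incubated 44 h before luminescence detection.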
HCMV antiviral – qHTS Assay for inhibitors of the human cytomegalovirus (HCMV); HFF cells, HCMV-luciferase reporter, 72 h; hits give low values; activity change, negative = inhibition, % at 57.5 µM; actives 4.5% (n = 410,000); in the data active means activity change below about -60%; inconclusive means no clear call, values can overlap the other calls; inactive means above about -39%; further: on the % scale 0 is the no-effect control and ±100 the full control effect
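Steps: HFFs plated, 16 h 37C; compounds added; HCMV-luciferase added to MOI 1 PFU/cell; 72 h 37C; OneGlo reagent, 5 min room temperature; luminescence read, normalized to controls.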
FMDV inh – High Throughput Screening for Foot and Mouth Disease Virus Antivirals; Potency, µM (doses to about 57.9 µM), without a hit: at the highest dose activity change, negative = inhibition, actives largely listed as inhibitors; FMDV antiviral cell-based qHTS; actives 1.2% (n = 410,000); calls by dose curve; tested in HEK293T cells; further: read-out not given here; potency means the concentration at half of the fitted maximal effect; on the % scale 0 is the no-effect control and ±100 the full control effect; nearly all actives have a fitted effect of over 45% in size
SARS PLpro yeast – qHTS of Yeast-based Assay for SARS-CoV PLP; S. cerevisiae expressing SARS-CoV PLpro, growth rescue; Potency, µM (highest dose often 32.9 µM), for the others: top-dose activity, positive = growth rescue, hits mostly activators; actives 0.19% (n = 330,000); AID 485353, 2010; calls by dose curve; further: potency means the concentration at half of the fitted maximal effect; 0% is about no effect; nearly all actives have a fitted effect of over 55% in size
Numbers without * were called inactive; ? = inconclusive; · = no result shown; ! = not active in a repeat; [ ] = dose if it differs, or a comment.

SMILES	MARV entry inh	Lassa entry inh	HCV inh	HCMV antiviral	FMDV inh	SARS PLpro yeast
Cc1cccc(NC(=O)CSc2nnc(N)s2)c1	·	-1%[46.1 µM]	·	-8	-3%	·
CCN(CC)C(=O)c1c(-c2ccccc2)c(-c2ccccc2)nn(C)c1=O	?	-13%[46.1 µM]	·	-35	-6%	·
O=C(Cc1ccccc1)N(Cc1cccnc1)c1nc2ccc(F)cc2s1	·	-12%[46.1 µM]	·	29	-3%	·
COc1cc(/C=C/C(=O)N2CCN(CC(O)COc3ccccc3)CC2)cc(OC)c1OC (stereo not given)	-5%	-21%	-21%	-82*	?	5%
Cc1nn(CC(=O)Nc2cccc(C(F)(F)F)c2)c(=O)c2cccn12	0%[46.1 µM]	-16%[46.1 µM]	-3%	26	-4%	-2%
COc1ccc(CCNC2=C(Cl)C(=O)N(CCc3ccc(OC)c(OC)c3)C2=O)cc1OC	?	?	2.5µM*	44	10µM*	1%
COc1ccc(CNC(=O)CN(Cc2ccccc2)S(=O)(=O)c2ccc(Cl)cc2)cc1	-12%	-18%	10µM*	-17	?	-18%
CCCCCCCN(C(=O)CCl)c1ccccc1C	-1%	2%	?	-83*	?	-15%
Oc1ccc(C2=NNC(=NCc3ccc4c(c3)OCO4)SC2)c(O)c1	?	-12%	-15%	-9	52%	26%
O=C(NC1CCCCC1)c1cccc(OCc2ccccc2)c1	-24%[46.1 µM]	-23%[46.1 µM]	14µM*	?	-13%	-5%
NC(=O)c1nsc(C(=O)N(Cc2ccc(F)cc2)C(C(=O)NCC2CCCO2)c2ccc(F)cc2)c1N (stereo not given)	11µM*	-8%	-13%	-2	16%	14%
CCc1cccc(NC(=O)CSc2nc3ccccc3nc2N2CCCCC2)c1	?	?	·	-80*	-12%	·
CSC(=NC#N)N1CCN(c2cccc(Cl)c2)CC1	9%	5%	9%	-67*	-20%	-11%
CCCCNC(=O)C(NC(=O)c1ccc2ccccc2c1)C(=O)c1ccccc1 (stereo not given)	·	·	·	-64*	5%	·
Cc1ccc(C)c(CN2C(=O)c3ccccc3S(=O)(=O)c3ccc(C(=O)N(C)C4CCCCC4)cc32)c1	?	-22%[46.1 µM]	·	-76*	20%	·
COc1cc(/C=N/N=C2/NC(=O)C(c3ccccc3)S2)ccc1O (stereo not given)	15%	4.5µM*	8%	-65*	29%	1%
CN1C(=O)[C@@H]2C[C@@]3([C@@]45C[C@H]6C(=O)N(C)[C@@H](Cc7ccccc7)C(=O)N6[C@@H]4Nc4ccccc45)c4ccccc4N[C@H]3N2C(=O)[C@@H]1Cc1ccccc1	·	·	?	-68*	-12%	-6%
Cc1ccc2c(c1)N(S(=O)(=O)c1cc(-c3onc(C)c3C)ccc1C)CCO2	14%[46.1 µM]	?	5µM*	-67*!	?	-6%
COc1ccc(-c2ccn(-c3cccc(F)n3)n2)cc1	10µM*	?	-29%	-29	20%	-3%
O=C(NC(c1ccccc1)c1ccc2ccccc2n1)C1CCN(CCOc2ccc(Cl)cc2)CC1 (stereo not given)	·	·	·	-11	32µM*	·
C/C(=N\NC(=S)NCc1ccccc1)c1cccc(Br)c1	-19%[46.1 µM]	?	?	78	52%	-2%
CCc1noc(C)c1C(=O)OCC(=O)Nc1nc(-c2ccc(F)c(F)c2)cs1	?	?	?	14	14µM*	4%
COC(=O)C1=Nc2ccccc2/C1=C\c1c(O)n(-c2ccc(Br)cc2)c(=O)[nH]c1=O	-18%	-1%	?	28	20µM*	11%
COc1ccc(OC)c(NC(=O)c2ccc3c(c2)c(C)c(C)n3Cc2ccc(F)cc2)c1	·	10%[46.1 µM]	·	0	-1%	·
Cc1ccccc1NC(=O)c1c(NC(=O)C(F)(F)F)sc2c1CCCCC2	·	?	·	-102*	?	·
SMILES	MARV entry inh	Lassa entry inh	HCV inh	HCMV antiviral	FMDV inh	SARS PLpro yeast
COc1ccccc1CN1CCc2c([nH]c3ccccc23)C1	·	·	-17%	45	-12%	4%
CCn1c(SCC(=O)Nc2nc(-c3ccc(C)cc3)cs2)nnc1-c1ccccc1	?	?	7.9µM*	-72*	13µM*	-3%
NC(N)=Nc1ccc2[nH]c3c(c2c1)C[C@@]1(O)[C@H]2Cc4ccc(O)c5c4[C@@]1(CCN2CC1CC1)[C@H]3O5	26µM*	2.3µM*	?	·	?	·
CCOc1ccc(S(=O)(=O)c2c(C(=O)c3ccc(C)c(C)c3)cnc3ccccc23)cc1	-13%[46.1 µM]	·	·	-3	-22%	·
Cc1ccc(Cn2ccnc2SCC(=O)Nc2nnc(C)s2)cc1	·	2%[46.1 µM]	·	-10	-9%	·
CC(C)S(=O)(=O)c1csc(NC(=O)Nc2cccc([N+](=O)[O-])c2)c1Cl	·	·	25µM*	6	?	0%
NCCC[C@@](N)(C(=O)O)C(F)F	-5%	·	·	·	·	·
CNC(=O)CSc1nnc(NC(=O)Nc2ccccc2)s1	·	-3%[46.1 µM]	·	51	27%	·
CC1(C)CC(=O)C2=C(C1)Oc1nc3ccccc3cc1C2C(C#N)C#N (stereo not given)	?	16µM*	?	122	8.9µM*	-16%
O=C(Nc1ccccc1NC(=O)NC1CCCCC1)NC1CCCCC1	4.6µM*	13µM*	13µM*	-106*	54%	0%
C=CCc1ccc(OCCCOc2ccc(C(=O)O)cc2)c(OC)c1	3%[46.1 µM]	-6%	10%	-7	22%	0%
CNC(=O)c1ccc(Nc2nnc(-c3ccc(C)c(S(=O)(=O)N4CCOCC4)c3)c3ccccc23)cc1	·	?	·	0	-30%	·
CCOc1ccccc1Nc1nnc(SCC(=O)Nc2nc(-c3ccc(OC)cc3)cs2)s1	17%[46.1 µM]	-2%[46.1 µM]	-15%	1	10%	1%
O=C(NCc1ccccc1CN1CCCC1)c1ccc(Cl)c(N2CCCC2=O)c1	·	·	18µM*	-34	6%	-4%
Cn1c2ccc(F)cc2c2nc3ccccc3nc21	?	13%[46.1 µM]	?	155	15%	-11%
Cc1nn(C(C)(C)C)c(OC(=O)C(C)(C)C)c1Sc1ccccc1	22%[46.1 µM]	?	·	4	-29%	·
COc1ccc2c(c1)-c1nc(-n3ncc(C(=O)N(C)C(C)c4ccon4)c3C3CC3)ncc1CC2 (stereo not given)	·	·	·	·	-75%	·
Cc1c(Cl)cccc1NC(=O)CSc1nc(=O)[nH]c2c1CCCC2	·	-3%[46.1 µM]	·	10	-17%	·
O=C(COc1ccccc1Cl)N(Cc1ccco1)Cc1ccco1	1%[46.1 µM]	14%[46.1 µM]	·	43	-15%	·
COc1ccc(/C=C2/CCCC(CN(C)C)C2=O)cc1 (stereo not given)	-16%	-13%	?	16	-13%	·
